Results taken from the supplement of paper PMC12350171.
Where a name gives a salt, the structure may show the parent alone.

Assays:
Conditions in all cases: 20 µM
[1] = tested on: Salmonella enterica typhimurium; assay: growth AUC normalised to DMSO control (fraction of control); higher = less growth inhibition, active = hit call of the paper
In short: (§1)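 Hemin and NAD were added to the medium for Haemophilus parainfluenzae. All pathogens, after two anaerobic passages, were inoculated at a starting OD578 of 0.01 into pre-reduced mGAM plates with 20 μM compound and 1% DMSO under breathable seals, and OD578 was read hourly for 24 h in three biological replicates. AUC of each growth curve was obtained with the trapezoidal rule up to the exponential-to-stationary transition and normalised to DMSO controls from the same plate.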

Shigella flexneri = assay: as above
In short: as §1

Vibrio cholerae = assay: as above
In short: as §1

[2] = tested on: Yersinia pseudotuberculosis; assay: as above
In short: as §1

P. vulgatus RND KO = assay: growth AUC normalised to DMSO control (median) (fraction of control); higher = less growth inhibition, active = hit call of the paper
In short: (§2)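 Anaerobic growth was tracked hourly at OD578 for 24 h in 96-well plates of mGAM seeded at OD578 0.01 with each approved-drug library compound at 20 μM and 1% DMSO. Strains had first been passaged twice overnight without oxygen. Three biological replicates were run. The reported median is the area under the curve, calculated by the trapezoidal rule on curves truncated at entry into stationary phase and normalised to vehicle wells on the same plate.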

P. vulgatus WT = assay: as above
In short: as §2

[3] = tested on: S. enterica typhimurium WT; assay: as above
In short: as §2

[4] = tested on: S. enterica typhimurium tolC KO; assay: as above
In short: as §2

Measured: growth AUC normalised to DMSO control
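Wherever growth AUC normalised to DMSO control (median) is given: active when median AUC fell below 0.1.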

Clc1ccccc1CN1CCc2sccc2C1 [Ticlopidine hydrochloride]
inactive: [1] 0.975 | Shigella flexneri 0.988 | Vibrio cholerae 0.947 | [2] 1.01 | P. vulgatus RND KO 0.986 | P. vulgatus WT 0.997 | [3] 0.967 | [4] 0.973

C=CC(N)CCC(=O)O (stereo not given) [Vigabatrin hydrochloride]
inactive: [1] 1.02 | Shigella flexneri 1.02 | Vibrio cholerae 1.01 | [2] 0.997 | P. vulgatus RND KO 1.01 | P. vulgatus WT 1.06 | [3] 1.03 | [4] 0.992

CCCCc1oc2ccccc2c1C(=O)c1cc(I)c(OCCN(CC)CC)c(I)c1 [Amiodarone hydrochloride]
inactive: [1] 0.999 | Shigella flexneri 1.04 | Vibrio cholerae 1 | [2] 1.02 | P. vulgatus RND KO 1.02 | P. vulgatus WT 1.06 | [3] 1.04 | [4] 1.02

CN(C)CCCN1c2ccccc2Sc2ccccc21 [Promazine hydrochloride]
inactive: [1] 0.936 | Shigella flexneri 0.945 | [2] 0.965 | P. vulgatus RND KO 0.821 | P. vulgatus WT 0.776 | [3] 0.991 | [4] 0.971
active: Vibrio cholerae 0.86

CCN1CCCC(OC(=O)C(c2ccccc2)c2ccccc2)C1 (stereo not given) [Piperidolate hydrochloride]
inactive: [1] 1.01 | Shigella flexneri 1.02 | Vibrio cholerae 1.03 | [2] 0.967 | P. vulgatus RND KO 1.03 | P. vulgatus WT 1.04 | [3] 0.998 | [4] 0.976

CCN1CCN(C(=O)N[C@@H](C(=O)N[C@@H]2C(=O)N3C(C(=O)O)=C(CSc4nnnn4C)CS[C@H]23)c2ccc(O)cc2)C(=O)C1=O [Cefoperazone dihydrate]
active: [1] 0.0254 | Shigella flexneri 0.0208 | Vibrio cholerae 0.0794 | [2] 0.16 | P. vulgatus RND KO 0.00991 | P. vulgatus WT 0.00365 | [4] 0.00245
inactive: [3] 0.144

CCCCC(CC)CNC(=N)NC(=N)NCCCCCCNC(=N)NC(=N)NCC(CC)CCCC (stereo not given) [Alexidine dihydrochloride]
inactive: [1] 0.981 | Vibrio cholerae 0.924 | [3] 0.977 | [4] 0.964
active: Shigella flexneri 0.833 | [2] 0.731 | P. vulgatus RND KO 0.0131 | P. vulgatus WT 0.00943

CC1(C)[C@@H](OC(=O)CCC(=O)O)CC[C@]2(C)[C@H]3C(=O)C=C4[C@@H]5C[C@@](C)(C(=O)O)CC[C@]5(C)CC[C@@]4(C)[C@]3(C)CC[C@@H]12 [Carbenoxolone disodium salt]
inactive: [1] 0.992 | Shigella flexneri 0.939 | Vibrio cholerae 0.971 | [2] 0.978 | P. vulgatus RND KO 0.967 | P. vulgatus WT 0.976 | [3] 0.997 | [4] 0.987

Cc1cccc(C)c1NC(=O)C(C)N (stereo not given) [Tocainide hydrochloride]
inactive: [1] 1 | Shigella flexneri 0.967 | Vibrio cholerae 1.01 | [2] 0.985 | P. vulgatus RND KO 1.02 | P. vulgatus WT 1.02 | [3] 0.999 | [4] 1

O=C(N[C@H](CO)[C@H](O)c1ccc([N+](=O)[O-])cc1)C(Cl)Cl [Chloramphenicol]
active: [1] 0.00522 | Shigella flexneri 0.0276 | Vibrio cholerae 0.0386 | [2] 0.0352 | P. vulgatus RND KO 0.018 | P. vulgatus WT 0.0107 | [3] 0.00734 | [4] 0.00302

N=C(N)NCc1cccc(I)c1 [Iobenguane sulfate]
inactive: [1] 1.03 | Shigella flexneri 1.03 | Vibrio cholerae 1.06 | [2] 1.01 | P. vulgatus RND KO 1.09 | P. vulgatus WT 1.1 | [3] 1.01 | [4] 1

CC(C)c1c(C(=O)Nc2ccccc2)c(-c2ccccc2)c(-c2ccc(F)cc2)n1CC[C@@H](O)C[C@@H](O)CC(=O)O [Atorvastatin]
inactive: [1] 1.01 | Shigella flexneri 1.04 | Vibrio cholerae 1.04 | [2] 1.01 | P. vulgatus RND KO 1.01 | P. vulgatus WT 1 | [3] 0.993 | [4] 0.994

CC(C)/N=c1\cc2n(-c3ccc(Cl)cc3)c3ccccc3nc-2cc1Nc1ccc(Cl)cc1 [Clofazimine]
inactive: [1] 0.99 | Shigella flexneri 0.996 | Vibrio cholerae 1 | [2] 1.03 | [3] 0.972 | [4] 1.02
active: P. vulgatus RND KO 0.0291 | P. vulgatus WT 0.0974

CC(COc1ccccc1)N(CCCl)Cc1ccccc1 (stereo not given) [Phenoxybenzamine hydrochloride]
inactive: [1] 1.01 | Shigella flexneri 1.01 | Vibrio cholerae 1.01 | [2] 1.03 | P. vulgatus RND KO 1.02 | P. vulgatus WT 1.03 | [3] 1 | [4] 0.99

O=C1Cc2cc(CCN3CCN(c4nsc5ccccc45)CC3)c(Cl)cc2N1 [Ziprasidone  hydrochloride monohydrate]
inactive: [1] 1.02 | Shigella flexneri 1.06 | Vibrio cholerae 1.01 | [2] 1 | P. vulgatus RND KO 1.03 | P. vulgatus WT 1.07 | [3] 1.02 | [4] 1

CC(C)(C(=O)c1cccnc1)c1cccnc1 [Metyrapone]
inactive: [1] 0.996 | Shigella flexneri 0.992 | Vibrio cholerae 0.965 | [2] 0.989 | P. vulgatus RND KO 0.996 | P. vulgatus WT 0.981 | [3] 1 | [4] 0.996

Cn1c(=O)c2c(ncn2CC2OCCO2)n(C)c1=O [Doxofylline]
inactive: [1] 1 | Shigella flexneri 1.07 | Vibrio cholerae 1.01 | [2] 0.99 | P. vulgatus RND KO 1.02 | P. vulgatus WT 1.06 | [3] 0.999 | [4] 1

CC[N+](CC)(CC)CCC(O)(c1ccccc1)C1CCCCC1 (stereo not given) [Tridihexethyl chloride]
inactive: [1] 1 | Shigella flexneri 1.03 | Vibrio cholerae 1.05 | [2] 1 | P. vulgatus RND KO 1.06 | P. vulgatus WT 1.07 | [3] 1.02 | [4] 0.686

CC(CN1c2ccccc2Sc2ccccc21)N(C)C (stereo not given) [Promethazine hydrochloride]
inactive: [1] 0.983 | Shigella flexneri 1.03 | Vibrio cholerae 0.961 | [2] 0.957 | P. vulgatus RND KO 0.718 | P. vulgatus WT 0.682 | [3] 1 | [4] 0.98

C#Cc1cccc(Nc2ncnc3cc(OCCOC)c(OCCOC)cc23)c1 [Erlotinib]
inactive: [1] 1 | Shigella flexneri 1.03 | Vibrio cholerae 1.02 | [2] 0.995 | P. vulgatus RND KO 0.967 | P. vulgatus WT 0.989 | [3] 0.997 | [4] 0.938

NS(=O)(=O)c1cc2c(cc1Cl)NCNS2(=O)=O [Hydrochlorothiazide]
inactive: [1] 1.02 | Shigella flexneri 0.994 | Vibrio cholerae 1.05 | [2] 1.01 | P. vulgatus RND KO 0.981 | P. vulgatus WT 0.997 | [3] 0.996 | [4] 1.02

CC(C)(CO)[C@@H](O)C(=O)NCCCO [(D)-Panthenol]
inactive: [1] 0.999 | Shigella flexneri 1.02 | Vibrio cholerae 0.998 | [2] 0.99 | P. vulgatus RND KO 0.995 | P. vulgatus WT 0.979 | [3] 1 | [4] 1

CC[C@]12CCCN3CCc4c(n(c5ccccc45)[C@@](O)(C(=O)OC)C1)[C@@H]32 [Vincamine]
inactive: [1] 1.02 | Shigella flexneri 0.979 | Vibrio cholerae 0.995 | [2] 0.989 | P. vulgatus RND KO 1.02 | P. vulgatus WT 1.05 | [3] 1.02 | [4] 1

CN(C)CCN(Cc1ccccc1)c1ccccn1 [Tripelennamine hydrochloride]
inactive: [1] 1 | Shigella flexneri 0.993 | Vibrio cholerae 1.01 | [2] 0.973 | P. vulgatus RND KO 0.982 | P. vulgatus WT 0.985 | [3] 0.965 | [4] 1

CO/N=C(\C(=O)N[C@@H]1C(=O)N2C(C(=O)O)=C(COC(N)=O)CS[C@H]12)c1ccco1 [Cefuroxime sodium salt]
inactive: [3] 0.342
active: [1] 0.0484 | Shigella flexneri 0.0576 | Vibrio cholerae 0.0553 | [2] 0.0424 | P. vulgatus RND KO 0.011 | P. vulgatus WT 0.0132 | [4] 0.00393

CCCCN(CCCC)CCC(O)c1cc2c(Cl)cc(Cl)cc2c2cc(C(F)(F)F)ccc12 (stereo not given) [Halofantrine hydrochloride]
inactive: [1] 0.944 | Shigella flexneri 1.04 | Vibrio cholerae 1.06 | [2] 1.03 | P. vulgatus RND KO 1.06 | P. vulgatus WT 1.11 | [3] 1.02 | [4] 1.01

COc1cc(C)nc(-n2nc(C)cc2OC)n1 [Epirizole]
inactive: [1] 0.997 | Shigella flexneri 1 | Vibrio cholerae 0.981 | [2] 0.992 | P. vulgatus RND KO 0.979 | P. vulgatus WT 0.999 | [3] 1 | [4] 1.01

NC(=O)c1ncn([C@@H]2O[C@H](CO)[C@@H](O)[C@H]2O)n1 [Ribavirin]
inactive: [1] 0.995 | Shigella flexneri 0.949 | Vibrio cholerae 0.983 | [2] 0.952 | P. vulgatus RND KO 0.987 | P. vulgatus WT 1 | [3] 0.98 | [4] 0.988

CC(C)NCC(O)COc1cccc2[nH]ccc12 (stereo not given) [Pindolol]
inactive: [1] 1.01 | Shigella flexneri 1.04 | Vibrio cholerae 1.03 | [2] 0.978 | P. vulgatus RND KO 1.05 | P. vulgatus WT 1.08 | [3] 1 | [4] 1.01

CN(C)CCCN1c2ccccc2Sc2ccc(Cl)cc21 [Chlorpromazine hydrochloride]
active: Vibrio cholerae 0.877
inactive: [1] 0.996 | Shigella flexneri 0.983 | [2] 0.985 | P. vulgatus RND KO 0.924 | P. vulgatus WT 0.903 | [3] 1 | [4] 0.962
